Test results published in PubChem BioAssay (Tox21).
Where “and” joins values, the source holds several entries; their conditions need not be identical. Equal values may be shown once. Inconclusive results are not listed. Calls of active or inactive are those of the source. Unless noted, calls follow the shape of the dose curve; as a rule, active = well fitted curve in the direction sought with a large enough effect in the repeat runs; inconclusive = weak or mixed curves; inactive = no such curve, though single readings can be large; an effect the other way counts as inactive or inconclusive.

Tests used:
[1] = qHTS assay to identify small molecule antagonists of the retinoid-related orphan receptor gamma (ROR-gamma) signaling pathway - cell viability counter screen (AID 1159520); also: nearly all actives have a fitted effect of over 50% in size; also: potency is read from the fitted curve at half-maximal effect
How it was run: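 Cytotoxicity was read from cellular ATP (CellTiter-Glo luminescence) after 16 hr at 37 C with 1 uM doxycycline induction. The inducer was added 2 hr after compound transfer to Tet-on ROR gamma CHO cells.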

[2] = qHTS assay to identify small molecule agonists of the AP-1 signaling pathway - cell viability counter screen (AID 1159525; calls by dose curve; also: nearly all actives have a fitted effect of over 55% in size)
How it was run: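 Luminescent ATP readout (Cell Titer Glo, 30 min RT), normalised to DMSO and tetra n-octyl ammonium bromide controls. Cells were ME-180 AP-1-bla in 0.5% dialyzed FBS Opti-MEM, with a 5 h, 37 °C compound exposure.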

[3] = qHTS assay to identify small molecule agonists of the AP-1 signaling pathway (AID 1159526; calls by dose curve)
[4] = target: Retinoic acid receptor RXR-alpha (Homo sapiens) (UniProt P19793); experiment: qHTS assay to identify small molecule agonists of the RXR signaling pathway (AID 1159527; calls by dose curve; also: nearly all actives have a fitted effect of over 35% in size)
Sequence of Retinoic acid receptor RXR-alpha (Homo sapiens) (P19793 whole entry, looked up): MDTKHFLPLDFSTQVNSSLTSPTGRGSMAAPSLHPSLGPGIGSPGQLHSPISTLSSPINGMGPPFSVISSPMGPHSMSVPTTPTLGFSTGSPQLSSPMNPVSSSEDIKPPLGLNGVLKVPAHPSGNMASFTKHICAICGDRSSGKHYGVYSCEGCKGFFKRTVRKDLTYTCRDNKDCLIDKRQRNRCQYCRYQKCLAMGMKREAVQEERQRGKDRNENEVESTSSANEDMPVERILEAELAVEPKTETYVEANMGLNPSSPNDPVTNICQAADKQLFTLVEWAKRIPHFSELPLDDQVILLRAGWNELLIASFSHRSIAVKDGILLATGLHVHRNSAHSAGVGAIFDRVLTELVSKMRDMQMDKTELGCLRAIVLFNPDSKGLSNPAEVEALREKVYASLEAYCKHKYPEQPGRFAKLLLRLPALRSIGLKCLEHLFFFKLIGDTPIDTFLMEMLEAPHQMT
How it was run: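 Agonist-mode beta-lactamase reporter assay: HEK 293T RXR-alpha-UAS-bla cells treated 16 hr at 37 C with compounds, 9-cis retinoic acid as positive control. LiveBLAzer FRET substrate, 405 nm excitation, 460/530 nm emission.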

[5] = qHTS assay to identify small molecule agonists of the peroxisome proliferator-activated receptor delta (PPARd) signaling pathway - cell viability counter screen (AID 743211); also: nearly all actives have a fitted effect of over 55% in size; also: potency is read from the fitted curve at half-maximal effect
How it was run: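 Viability was measured as CellTiter-Glo luminescence (30 min, room temperature) in the same wells as the beta-lactamase readout. GeneBLAzer PPARd UAS-bla HEK293H cells received compound after 5 h plating and were incubated 17 h at 37 C.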

[6] = qHTS assay to identify small molecule antagonists of the peroxisome proliferator-activated receptor delta (PPARd) signaling pathway - cell viability counter screen (AID 743213); also: nearly all actives have a fitted effect of over 50% in size; also: potency is read from the fitted curve at half-maximal effect
How it was run: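 PPARd-bla HEK293H cells (3000/well) got compound plus 300 nM L165041 agonist for 17 h at 37 C. Viability in the same wells came from CellTiter-Glo luminescence after 30 min at room temperature.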

[7] = qHTS assay to identify small molecule antagonists of the farnesoid-X-receptor (FXR) signaling pathway - cell viability counter screen (AID 743221; active = well fitted cell-killing curve with a large enough effect in the repeat runs, not every such curve was filed as active; also: nearly all actives have a fitted effect of over 50% in size; also: potency is read from the fitted curve at half-maximal effect)
How it was run: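 Cytotoxicity counter screen run in the FXR-bla reporter wells: HEK 293T cells exposed to compound with 50 uM (final) chenodeoxycholic acid for 16 h, 37 C, then viability measured by CellTiter-Glo luminescence after 30 min, room temperature.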

[8] = target: Vitamin D3 receptor (Homo sapiens) (UniProt P11473); experiment: qHTS assay to identify small molecule agonists of the vitamin D receptor (VDR) signaling pathway (AID 743222; calls by dose curve)
Sequence of Vitamin D3 receptor (Homo sapiens) (P11473 whole entry, looked up): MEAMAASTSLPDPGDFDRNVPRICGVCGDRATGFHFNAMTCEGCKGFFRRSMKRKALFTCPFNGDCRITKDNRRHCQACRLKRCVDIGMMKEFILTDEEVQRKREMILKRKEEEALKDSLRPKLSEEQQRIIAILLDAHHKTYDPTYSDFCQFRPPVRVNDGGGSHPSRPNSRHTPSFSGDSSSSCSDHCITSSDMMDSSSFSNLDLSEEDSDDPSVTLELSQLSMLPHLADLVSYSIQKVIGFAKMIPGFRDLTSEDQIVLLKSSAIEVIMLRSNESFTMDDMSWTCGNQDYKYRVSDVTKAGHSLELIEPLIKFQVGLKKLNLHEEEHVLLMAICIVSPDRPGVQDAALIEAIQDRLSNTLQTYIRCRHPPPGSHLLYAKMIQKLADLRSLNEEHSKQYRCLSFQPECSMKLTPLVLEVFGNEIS
How it was run: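 VDR-bla cells, 2,000/well; 4 h preincubation 37C; cpd (DMSO) 16 h; LiveBLAzer B/G substrate 2 h RT; fluorescence intensity read.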

[9] = qHTS assay to identify small molecule agonists of the vitamin D receptor (VDR) signaling pathway - cell viability counter screen (AID 743224); also: nearly all actives have a fitted effect of over 50% in size; also: potency is read from the fitted curve at half-maximal effect
How it was run: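 Luminescence from CellTiter-Glo, read after 30 min at room temperature, reports viability of VDR-bla cells treated with compounds for 16 h at 37C in the wells used for the beta-lactamase FRET read.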

[10] = target: Nuclear receptor ROR-gamma (Homo sapiens) (UniProt P51449); experiment: qHTS assay to identify small molecule antagonists of the retinoid-related orphan receptor gamma (ROR-gamma) signaling pathway (AID 1159521; also: nearly all actives have a fitted effect of over 50% in size; also: potency is read from the fitted curve at half-maximal effect)
How it was run: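 Antagonist read-out: drop in luminescence (ONE-Glo) from an RORE-LUC reporter in CHO cells with doxycycline-inducible ROR-gamma; 2 hr compound pretreatment, 1 uM doxycycline, 16 hr incubation at 37 C.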

[11] = target: Peroxisome proliferator-activated receptor delta (Homo sapiens) (UniProt Q03181); experiment: qHTS assay to identify small molecule agonists of the peroxisome proliferator-activated receptor delta (PPARd) signaling pathway (AID 743212; calls by dose curve)
Sequence of Peroxisome proliferator-activated receptor delta (Homo sapiens) (Q03181 whole entry, looked up): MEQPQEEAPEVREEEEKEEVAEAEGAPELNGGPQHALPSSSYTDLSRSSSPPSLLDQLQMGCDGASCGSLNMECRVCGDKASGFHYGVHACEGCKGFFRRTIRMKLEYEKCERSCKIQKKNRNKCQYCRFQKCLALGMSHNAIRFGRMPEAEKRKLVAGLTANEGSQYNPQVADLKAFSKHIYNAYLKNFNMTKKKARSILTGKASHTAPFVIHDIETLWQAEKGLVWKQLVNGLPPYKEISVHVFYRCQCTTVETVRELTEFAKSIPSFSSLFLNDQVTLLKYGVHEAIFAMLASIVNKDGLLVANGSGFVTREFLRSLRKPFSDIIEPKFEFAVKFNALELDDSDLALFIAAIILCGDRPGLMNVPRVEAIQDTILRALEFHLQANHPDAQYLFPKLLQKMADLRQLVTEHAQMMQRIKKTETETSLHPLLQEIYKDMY
How it was run: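 HEK293H PPARd-bla cells; 5 h preincubation 37 C/5% CO2; compound (DMSO) 37 C; LiveBLAzer B/G FRET substrate 2 h RT; fluorescence intensity.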

[12] = target: Peroxisome proliferator-activated receptor delta (Homo sapiens) (UniProt Q03181); experiment: qHTS assay to identify small molecule antagonists of the peroxisome proliferator-activated receptor delta (PPARd) signaling pathway (AID 743215; active = well fitted inhibition curve with a large enough effect in the signal ratio in the repeat runs, not every such curve was filed as active; the % refers to the signal ratio;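 also: cells stimulated with agonist L165041 at 300 nM final during compound exposure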; also: potency is read from the fitted curve at half-maximal effect)
How it was run: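 Read-out is beta-lactamase FRET fluorescence, measured 2 h after substrate addition at room temperature. Beforehand, UAS-bla HEK293H cells carrying the PPARd reporter were exposed to compounds with L165041 at 300 nM final for 17 h at 37 C.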

[13] = target: Vitamin D3 receptor (Homo sapiens) (UniProt P11473); experiment: qHTS assay to identify small molecule antagonists of the vitamin D receptor (VDR) signaling pathway (AID 743223; active = well fitted inhibition curve with a large enough effect in the signal ratio in the repeat runs, not every such curve was filed as active; the % refers to the signal ratio; also: potency is read from the fitted curve at half-maximal effect)
How it was run: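 Antagonist mode: compound added to VDR-bla cells alongside agonist 1alpha,25-dihydroxyvitamin D3 (3 nM final), incubation 16 h at 37C. Read-out is LiveBLAzer FRET fluorescence, 2 h at room temperature.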

[14] = qHTS assay to identify small molecule antagonists of the vitamin D receptor (VDR) signaling pathway - cell viability counter screen (AID 743225); also: nearly all actives have a fitted effect of over 50% in size; also: potency is read from the fitted curve at half-maximal effect
How it was run: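 Cytotoxicity counter screen read by CellTiter-Glo luminescence (30 min, room temperature) in the same wells as the VDR-bla antagonist readout. HEK 293T VDR-UAS-bla cells had 16 h at 37C with compound and 3 nM (final) 1-alpha,25-dihydroxyvitamin D3, then 2 h with FRET substrate.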

[15] = target: Bile acid receptor (Homo sapiens) (UniProt Q96RI1); experiment: qHTS assay to identify small molecule antagonists of the farnesoid-X-receptor (FXR) signaling pathway (AID 743217; active = well fitted inhibition curve with a large enough effect in the signal ratio in the repeat runs, not every such curve was filed as active; the % refers to the signal ratio; also: potency is read from the fitted curve at half-maximal effect)
Sequence of Bile acid receptor (Homo sapiens) (Q96RI1 whole entry, looked up): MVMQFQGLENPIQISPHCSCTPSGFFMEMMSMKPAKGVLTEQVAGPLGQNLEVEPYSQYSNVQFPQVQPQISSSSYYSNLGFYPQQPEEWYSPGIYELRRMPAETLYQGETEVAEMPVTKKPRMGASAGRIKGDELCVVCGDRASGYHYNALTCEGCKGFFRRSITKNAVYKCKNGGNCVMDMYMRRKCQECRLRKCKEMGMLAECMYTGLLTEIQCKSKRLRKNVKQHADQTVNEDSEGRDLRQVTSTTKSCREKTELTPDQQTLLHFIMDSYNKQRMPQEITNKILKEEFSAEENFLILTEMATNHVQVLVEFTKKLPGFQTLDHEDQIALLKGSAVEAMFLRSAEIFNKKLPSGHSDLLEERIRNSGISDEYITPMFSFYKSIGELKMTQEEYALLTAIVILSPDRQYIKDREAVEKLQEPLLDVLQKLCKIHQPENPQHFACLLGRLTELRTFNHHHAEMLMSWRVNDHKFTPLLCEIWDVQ
How it was run: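 HEK 293T FXR-UAS-bla, 5000 cells/well; compound + CDCA 50 uM final; 16 h, 37 °C; B/G FRET substrate 2 h RT; fluorescence.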

[16] = qHTS assay to identify small molecule agonists of the farnesoid-X-receptor (FXR) signaling pathway - cell viability counter screen (AID 743218); also: nearly all actives have a fitted effect of over 45% in size; also: potency is read from the fitted curve at half-maximal effect
How it was run: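 HEK 293T FXR-bla cells; 5 h pre-incubation, 16 h compound exposure at 37 C; LiveBLAzer substrate 2 h RT, then CellTiter-Glo 30 min RT, luminescence.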

[17] = target: Bile acid receptor (Homo sapiens) (UniProt Q96RI1); experiment: qHTS assay to identify small molecule agonists of the farnesoid-X-receptor (FXR) signaling pathway (AID 743220; active = well fitted activation curve with a large enough effect in the signal ratio in the repeat runs, not every such curve was filed as active; the % refers to the signal ratio)
How it was run: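 Beta-lactamase reporter under UAS control in GeneBLAzer FXR HEK 293T cells (5000/well) measured with LiveBLAzer FRET substrate after 2 h at room temperature. Compound exposure lasted 16 h at 37C.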

Measured: Potency

CCOP(=S)(OCC)SCS(=O)(=O)CC
inactive: [1] | [2] | [3] | [4]

ClC1=C(Cl)[C@]2(Cl)[C@@H]3[C@@H](Cl)[C@H](Cl)C[C@@H]3[C@@]1(Cl)C2(Cl)Cl
inactive: [1] | [2] | [3] | [4]

CC(C)C(=O)Cl
inactive: [1] | [2] | [3] | [4]

Cc1ccc(CCl)cc1
inactive: [1] | [2] | [3] | [4]

Clc1ccc(CSC(Cn2ccnc2)c2ccc(Cl)cc2Cl)cc1 (stereo unspecified)
inactive: [8] | [1]
active: [5] 33.5 µM | [6] 33.5 µM | [7] 23.7 µM | [9] 29.8 µM | [10] 29.8 µM

CC(=O)c1cc(C(C)(C)C)cc2c1CCC2(C)C
inactive: [11] | [6] | [12] | [7] | [13] | [14] | [1] | [10]
active: [9] 49 µM

CCS(=O)(=O)c1cccnc1S(=O)(=O)NC(=O)Nc1nc(OC)cc(OC)n1
inactive: [1] | [3] | [4]

CCC(C)c1cc(C(C)(C)C)cc(-n2nc3ccccc3n2)c1O (stereo unspecified)
inactive: [1] | [2] | [3]

O=C(Nc1ccc2[nH]ccc2c1)c1cc2cc(F)ccc2n1Cc1cccc(F)c1
inactive: [17]
active: [5] 24.5 µM | [6] 43.6 µM | [15] 54.9 µM | [16] 49 µM | [13] 43.6 µM | [9] 43.6 µM | [14] 43.6 µM | [1] 48.6 µM | [10] 43.3 µM

[Cd+2].[Cl-].[Cl-]
inactive: [2]
active: [5] 2.21 µM and 1.38 µM | [6] 7.83 µM and 1.23 µM | [16] 11.1 µM and 6.16 µM | [7] 12.4 µM and 19.5 µM | [9] 1.75 µM and 1.23 µM | [14] 8.78 µM and 2.45 µM | [1] 27.5 µM

Oc1ccc(C2(c3ccc(O)cc3)CCCCC2)cc1
active: [5] 41.3 µM | [6] 46.4 µM | [12] 46.4 µM | [16] 23.2 µM | [9] 46.4 µM | [14] 36.8 µM
inactive: [11] | [17]

CNC(C)Cc1ccc2c(c1)OCO2 (stereo unspecified)
inactive: [16] | [8] | [13] | [14] | [1] | [2]

CC(O)C#N (stereo unspecified)
inactive: [1] | [2] | [4]

Cc1cc(Cl)ccc1O[C@H](C)C(=O)O
inactive: [1] | [2] | [3] | [4]

O=[N+]([O-])c1cc([N+](=O)[O-])c2ccccc2c1
inactive: [6] | [7] | [9] | [14] | [1] | [10]

CCCCCCCCCCBr
inactive: [1] | [4]

CC(C)(C)C(O)C(Oc1ccc(-c2ccccc2)cc1)n1cncn1 (stereo unspecified)
inactive: [1] | [2]

C=COCCCl
inactive: [1] | [2] | [3] | [4]

OC(c1ccc(Cl)cc1)(c1ccc(Cl)cc1)C(Cl)(Cl)Cl
active: [1] 61.1 µM
inactive: [11] | [6] | [12] | [17] | [7] | [8] | [13] | [14]

SCc1ccco1
inactive: [1] | [2]

Nc1ccc(Sc2ccc(N)cc2)cc1
inactive: [5] | [17] | [8] | [9] | [1] | [10]

Oc1cccc(-c2ccccc2)c1
inactive: [1] | [2] | [4]

COS(=O)(=O)c1ccc(C)cc1
inactive: [1] | [2] | [3] | [4]

N#CCCC(Br)(C#N)CBr (stereo unspecified)
active: [9] 43.6 µM | [1] 19.3 µM
inactive: [5] | [11] | [17] | [7]
